# Assay results from the supplement of paper PMC8728848.
# Only a selection was taken, and the strongest signals are over-represented in it overall.
# Legend:
# Experiment in all cases: glycan array binding signal (z-score within array); higher = stronger binding
# Conditions in all cases: glycan notation: IUPAC condensed, linker removed
# [1] = target: Neu5Ac(a2-3)Gal(b1-3)GlcNAc(b1-3)Gal(b1-4)GlcNAc
# Summary of the method: (§1)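 The Consortium for Functional Glycomics database supplied 3228 glycan arrays, of which those lacking an available protein sequence were dropped. The binding signal, a within-array Z-score, was averaged across arrays of the same protein sequence and across linkers. Negative scores can be read as non-binding.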
# [2] = target: Neu5Ac(a2-3)Gal(b1-3)[Neu5Ac(a2-6)]GalNAc
# Summary of the method: as §1
# [3] = target: Neu5Ac(a2-3)Gal(b1-4)GlcNAc(b1-3)Gal
# Summary of the method: as §1
# [4] = target: Neu5Ac(a2-3)[GalNAc(b1-4)]Gal(b1-4)Glc
# Summary of the method: as §1
# [5] = target: Neu5Ac(a2-8)Neu5Ac(a2-8)Neu5Ac(a2-3)Gal(b1-4)Glc
# Summary of the method: as §1
# Neu5Gc(a2-6)GalNAc = target: Neu5Gc(a2-6)GalNAc
# Summary of the method: as §1
# Fuc(a1-2)Gal(b1-4)GlcNAc = target: Fuc(a1-2)Gal(b1-4)GlcNAc
# Summary of the method: as §1
# [6] = target: Fuc(a1-2)Gal(b1-4)GlcNAc(b1-3)Gal(b1-4)GlcNAc(b1-3)Gal(b1-4)GlcNAc
# Summary of the method: as §1
# [7] = target: Fuc(a1-2)Gal(b1-4)GlcNAc6S
# Summary of the method: as §1
# Fuc(a1-2)[Gal(a1-3)]Gal = target: Fuc(a1-2)[Gal(a1-3)]Gal
# Summary of the method: as §1
# [8] = target: Gal(a1-3)Gal(b1-4)[Fuc(a1-3)]GlcNAc
# Summary of the method: as §1
# Gal(b1-2)Gal = target: Gal(b1-2)Gal
# Summary of the method: as §1
# [9] = target: Gal(b1-3)[Fuc(a1-4)]GlcNAc(b1-3)Gal(b1-4)GlcNAc
# Summary of the method: as §1
# [10] = target: Gal(b1-3)[Fuc(a1-4)]GlcNAc(b1-3)Gal(b1-4)[Fuc(a1-3)]GlcNAc
# Summary of the method: as §1
# Gal3S(b1-4)Glc6S = target: Gal3S(b1-4)Glc6S
# Summary of the method: as §1
# Gal3S6S(b1-4)GlcNAc6S = target: Gal3S6S(b1-4)GlcNAc6S
# Summary of the method: as §1
# [11] = target: GlcNAc(b1-4)Gal(b1-4)GlcNAc
# Summary of the method: as §1
# [12] = target: Man(a1-2)Man(a1-3)[Man(a1-2)Man(a1-6)]Man
# Summary of the method: as §1
# [13] = target: Man(a1-2)Man(a1-3)[Man(a1-2)Man(a1-6)]Man(a1-6)[Man(a1-2)Man(a1-2)Man(a1-3)]Man
# Summary of the method: as §1
# [14] = target: Neu5Ac(a2-3)Gal(b1-4)[Fuc(a1-3)]GlcNAc(b1-3)Gal
# Summary of the method: as §1
# [15] = target: Neu5Ac(a2-3)Gal(b1-4)[Fuc(a1-3)]GlcNAc(b1-6)[Gal(b1-3)]GalNAc
# Summary of the method: as §1
# [16] = target: Neu5Ac(a2-6)Gal(b1-4)GlcNAc(b1-2)Man(a1-3)[GlcNAc(b1-2)Man(b1-4)GlcNAc(b1-2)Man(a1-6)]Man(b1-4)GlcNAc(b1-4)GlcNAc
# Summary of the method: as §1
# [17] = target: Fuc(a1-3)[Gal3S(b1-4)]GlcNAc
# Summary of the method: as §1
# [18] = target: Fuc(a1-3)[Neu5Ac(a2-3)]Gal(b1-4)GlcNAc(b1-3)GalNAc
# Summary of the method: as §1
# Gal(a1-6)Glc = target: Gal(a1-6)Glc
# Summary of the method: as §1
# Gal(b1-4)Glc = target: Gal(b1-4)Glc
# Summary of the method: as §1
# [19] = target: Gal(b1-4)GlcNAc(b1-2)Man(a1-6)Man(b1-4)GlcNAc(b1-4)GlcNAc
# Summary of the method: as §1
# [20] = target: Gal3S(b1-3)[Fuc(a1-4)]GlcNAc
# Summary of the method: as §1
# Gal3S(b1-4)Glc = target: Gal3S(b1-4)Glc
# Summary of the method: as §1
# Gal6S(b1-4)GlcNAc6S = target: Gal6S(b1-4)GlcNAc6S
# Summary of the method: as §1
# [21] = target: GalNAc(b1-4)GlcNAc(b1-2)Man(a1-3)[GalNAc(b1-4)GlcNAc(b1-2)Man(a1-6)]Man(b1-4)GlcNAc(b1-4)GlcNAc
# Summary of the method: as §1
# [22] = target: GlcNAc(a1-4)Gal(b1-4)GlcNAc(b1-3)Gal(b1-4)Glc
# Summary of the method: as §1
# [23] = target: GlcNAc(a1-4)Gal(b1-4)GlcNAc(b1-3)Gal(b1-4)[Fuc(a1-3)]GlcNAc(b1-3)Gal(b1-4)[Fuc(a1-3)]GlcNAc
# Summary of the method: as §1
# GlcNAc(b1-4)GlcNAc = target: GlcNAc(b1-4)GlcNAc
# Summary of the method: as §1
# [24] = target: GlcNAc(b1-4)GlcNAc(b1-4)GlcNAc(b1-4)GlcNAc(b1-4)GlcNAc
# Summary of the method: as §1
# Kdn(a2-6)Gal(b1-4)GlcNAc = target: Kdn(a2-6)Gal(b1-4)GlcNAc
# Summary of the method: as §1
# [25] = target: Man(a1-2)Man(a1-3)[Man(a1-6)]Man(a1-6)[Man(a1-2)Man(a1-3)]Man(b1-4)GlcNAc(b1-4)GlcNAc
# Summary of the method: as §1
# [26] = target: Neu5Ac(a2-3)Gal(b1-3)GlcNAc6S
# Summary of the method: as §1
# Neu5Ac(a2-3)Gal(b1-4)Glc = target: Neu5Ac(a2-3)Gal(b1-4)Glc
# Summary of the method: as §1
# [27] = target: Neu5Ac(a2-3)Gal(b1-4)GlcNAc6S
# Summary of the method: as §1
# [28] = target: Neu5Ac(a2-3)Gal(b1-4)[Fuc(a1-3)]GlcNAc(b1-3)Gal(b1-4)GlcNAc
# Summary of the method: as §1
binder,measurement,setting,value
"BC2L-A (Burkholderia cenocepacia), Q1BKJ8_BURCA (protein) ADSQTSSNRAGEFSIPPNTDFRAIFFANAAEQQHIKLFIGDSQEPAAYHKLTTRDGPREATLNSGNGKIRFEVSVNGKPSATDARLAPINGKKSDGSPFTVNFGIVVSEDGHDSDYNDGIVVLQWPIG",glycan array binding signal (z-score),[1],-0.218
same,glycan array binding signal (z-score),[2],-0.083
same,glycan array binding signal (z-score),[3],-0.214
same,glycan array binding signal (z-score),[4],-0.295
same,glycan array binding signal (z-score),[5],-0.253
same,glycan array binding signal (z-score),Neu5Gc(a2-6)GalNAc,-0.29
"Chaperone 60.2 (Mycobacterium tuberculosum), P9WPE7 (protein) MAKTIAYDEEARRGLERGLNALADAVKVTLGPKGRNVVLEKKWGAPTITNDGVSIAKEIELEDPYEKIGAELVKEVAKKTDDVAGDGTTTATVLAQALVREGLRNVAAGANPLGLKRGIEKAVEKVTETLLKGAKEVETKEQIAATAAISAGDQSIGDLIAEAMDKVGNEGVITVEESNTFGLQLELTEGMRFDKGYISGYFVTDPERQEAVLEDPYILLVSSKVSTVKDLLPLLEKVIGAGKPLLIIAEDVEGEALSTLVVNKIRGTFKSVAVKAPGFGDRRKAMLQDMAILTGGQVISEEVGLTLENADLSLLGKARKVVVTKDETTIVEGAGDTDAIAGRVAQIRQEIENSDSDYDREKLQERLAKLAGGVAVIKAGAATEVELKERKHRIEDAVRNAKAAVEEGIVAGGGVTLLQAAPTLDELKLEGDEATGANIVKVALEAPLKQIAFNSGLEPGVVAEKVRNLPAGHGLNAQTGVYEDLLAAGVADPVKVTRSALQNAASIAGLFLTTEAVVADKPEKEKASVPGGGDMGGMDF",glycan array binding signal (z-score),Fuc(a1-2)Gal(b1-4)GlcNAc,1.32
same,glycan array binding signal (z-score),[6],-0.159
same,glycan array binding signal (z-score),[7],4.33
same,glycan array binding signal (z-score),Fuc(a1-2)[Gal(a1-3)]Gal,-0.04
same,glycan array binding signal (z-score),[8],-0.652
same,glycan array binding signal (z-score),Gal(b1-2)Gal,-0.591
same,glycan array binding signal (z-score),[9],3.11
same,glycan array binding signal (z-score),[10],-0.254
same,glycan array binding signal (z-score),Gal3S(b1-4)Glc6S,4.1
same,glycan array binding signal (z-score),Gal3S6S(b1-4)GlcNAc6S,3.22
same,glycan array binding signal (z-score),[11],-0.93
same,glycan array binding signal (z-score),[12],1.47
same,glycan array binding signal (z-score),[13],-1.16
same,glycan array binding signal (z-score),[14],-0.716
same,glycan array binding signal (z-score),[15],-0.295
same,glycan array binding signal (z-score),[16],3.89
same,glycan array binding signal (z-score),[5],-0.208
"Spy 2007 (Streptococcus pyogenes), Q99XV3 (protein) MKKGFFLMAMVVSLVMIAGCDKSANPKQPTQGMSVVTSFYPMYAMTKEVSGDLNDVRMIQSGAGIHSFEPSVNDVAAIYDADLFVYHSHTLEAWARDLDPNLKKSKVDVFEASKPLTLDRVKGLEDMEVTQGIDPATLYDPHTWTDPVLAGEEAVNIAKELGRLDPKHKDSYTKNAKAFKKEAEQLTEEYTQKFKKVRSKTFVTQHTAFSYLAKRFGLKQLGISGISPEQEPSPRQLKEIQDFVKEYNVKTIFAEDNVNPKIAHAIAKSTGAKVKTLSPLEAAPSGNKTYLENLRANLEVLYQQLK",glycan array binding signal (z-score),Fuc(a1-2)Gal(b1-4)GlcNAc,0.299
same,glycan array binding signal (z-score),[17],0.277
same,glycan array binding signal (z-score),[18],5.41
same,glycan array binding signal (z-score),Gal(a1-6)Glc,-0.074
same,glycan array binding signal (z-score),Gal(b1-4)Glc,-0.461
same,glycan array binding signal (z-score),[19],-0.392
same,glycan array binding signal (z-score),[20],3.35
same,glycan array binding signal (z-score),Gal3S(b1-4)Glc,-0.543
same,glycan array binding signal (z-score),Gal6S(b1-4)GlcNAc6S,5.95
same,glycan array binding signal (z-score),[21],3.5
same,glycan array binding signal (z-score),[22],0.12
same,glycan array binding signal (z-score),[23],3.22
same,glycan array binding signal (z-score),GlcNAc(b1-4)GlcNAc,-0.446
same,glycan array binding signal (z-score),[24],4.65
same,glycan array binding signal (z-score),Kdn(a2-6)Gal(b1-4)GlcNAc,-0.715
same,glycan array binding signal (z-score),[25],-0.649
same,glycan array binding signal (z-score),[26],-0.663
same,glycan array binding signal (z-score),[2],1.08
same,glycan array binding signal (z-score),Neu5Ac(a2-3)Gal(b1-4)Glc,0.127
same,glycan array binding signal (z-score),[27],1.47
same,glycan array binding signal (z-score),[28],0.479
